Most compounds without a hit are left out; they make up all but 3.1% or so of the library.
Nrf2 ARE act: activators of Nrf2 (ARE) signaling. 0.31% of 410,000 active. AREc32 ARE-luciferase reporter (MCF7-derived line), luminescence, 24 h. Potency, µM (doses to about 46.1 µM), for inactives: top-dose activation, hits mostly activators; also: potency is read from the fitted curve at half-maximal effect; % of control where 0% means no effect; nearly all actives have a fitted effect of over 65% in size
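Steps: seed AREc32_Fluc cells (1000/well, 5% FBS OPTI-MEM); incubate overnight at 37 deg C; add 23 nL compound; incubate 24 hr; add Steady-Glo; hold 30 min RT; read luminescence.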
IL2 activator: activators of IL-2 | 0.065% of 360,000 active | activation, % (series mostly up to about 46 µM) | IL-2 activation reporter assay, cell-based qHTS; stimulated with anti-CD3/CD4/CD28 beads; in transgenic mouse T cells; in the data active = activation above about 50%; inconclusive = mostly about 30% to 49%; also: 0% is about no effect
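First, unstimulated transgenic mouse T cells were exposed to compound for 60 min. Next, anti-CD3/anti-CD4-coated beads with anti-CD28 were added. Finally, after 18 h at 37 degrees C, EGFP and DsRed were imaged.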
ELG1 DNA repair: ELG1-dependent DNA repair inhibition; 2.3% of 330,000 active; AID 504467; Potency, µM (doses to about 46.1 µM), for the others: top-dose activity change, negative = inhibition, most hits filed as inhibitors; HEK293T ELG1-luciferase reporter, luminescence, 16 h; DNA damage induced by 5-fluorouridine; also: potency is read from the fitted curve at half-maximal effect; % is scaled to controls: 0 for no effect and ±100 for the full control effect; nearly all actives have a fitted effect of over 55% in size
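Luminescence from the luciferase reporter, measured 30 min after ONE-Glo reagent at room temperature, was the read-out. Beforehand, 2,000 cells per well were exposed for 16 hr at 37 °C to 5-fluorouridine together with compound or vehicle.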
BRCA1 expr act: activators of BRCA1 expression. MCF7-BRCA1-FFLuc reporter, luminescence, 48 h; response scale: scaled: vehicle 0%, 10 µM genistein 100%. Potency, µM (titrated, usually from 46.1 µM), inactives show at the highest dose activation, usual class: activators. 1.1% of 380,000 active; also: potency is read from the fitted curve at half-maximal effect; nearly all actives have a fitted effect of over 80% in size
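Reporter cells (MCF7, BRCA1 promoter-firefly luciferase) received library compounds across a concentration series for 48 h. End-point luminescence was measured and concentration-effect curves derived after normalization.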
* = called active by the depositor; ? = inconclusive; / = not tested or not shown. Unless noted, calls follow the shape of the dose curve; as a rule, active = well fitted curve in the direction sought with a large enough effect; inconclusive = small, poorly fitted or top-dose-only effect, or another doubt; inactive = no such curve, though single readings can be large; an effect the other way counts as inactive or inconclusive.

SMILES	Nrf2 ARE act	IL2 activator	ELG1 DNA repair	BRCA1 expr act
C=CCn1c(SCc2c(C)noc2C)nc2sc3c(c2c1=O)CCCC3	-0.7%	-2.4	18.4µM*	-89.8%
Cc1ccc(-n2nc3c([n+]2[O-])CCc2c-3no[n+]2[O-])cc1	2.24µM*	-3.3	?	-33.6%
Cn1c(Sc2ccccc2Cl)c(C=O)c2ccccc21	-0.5%	-2.9	?	-19.9%
Cc1ccc(NC(=O)c2ccc(OCc3c(C)noc3C)cc2)cc1C	1.6%	0.3	10.3µM*	-37.4%
COc1cc(CC(=O)Nc2nc(C)cs2)cc(OC)c1OC	0.0%	-1.0	14.6µM*	-23.0%
CSC(=Nc1ccccc1)C(C#N)c1nc2ccccc2[nH]1 (configuration not stated)	8.1%	-4.9	-14.6%	-27.7%
COc1ccc2c(c1OC)C(=O)N1c3ccccc3SC21 (configuration not stated)	6.1%	0.3	?	5.01µM*
NC(Cc1ccc(F)cc1)c1csc(Nc2ccc(C(=O)c3ccccc3)cc2)n1 (configuration not stated)	-3.5%	-0.7	/	-56.5%
CCOC(=O)N(C)c1c(CC)nc2c(OCc3ccccc3)cccn12	-0.7%	0.0	/	-13.8%
O=C(CN1C(=O)c2cccnc2Oc2ccc(Cl)cc21)NCCCc1ccccc1	0.1%	-4.5	18.3µM*	-20.5%
COC(=O)CSCc1nc(-c2ccc(C(=O)OC)cc2)oc1C	-4.3%	/	/	/
COc1ccc(/C=N/NC(=O)c2cccnc2)cc1CN1CCN(c2ccc(F)cc2)CC1	1.8%	1.9	?	-1.2%
O=C(Nc1ccc(N2CCN(C(=O)c3cccs3)CC2)cc1)c1ccc(F)cc1	-0.1%	-0.2	18.3µM*	-22.5%
CCN1CC2=C(OC(N)=C(C#N)C2c2ccccc2)/C(=C\c2ccccc2)C1 (configuration not stated)	6.1%	0.2	?	-28.8%
Cn1nc(C(C)(C)C)cc1C(=O)N1CCCC(c2cc(C(=O)Nc3ccccc3Cl)no2)C1 (configuration not stated)	0.6%	-0.6	/	-10.1%
Cc1ccccc1NC(=O)Cc1nc(-c2c[nH]c(C(=O)N3CCCC3)c2)cs1	4.5%	-1.0	16.4µM*	-22.7%
CCOC(=O)c1ccc(NC(=O)c2ccc(NC(=O)c3ccccc3)cc2)cc1	-0.9%	-1.2	-19.0%	18.2%
O=C(COc1cccc(Cl)c1)Nc1nc(-c2ccc(S(=O)(=O)N3CCOCC3)cc2)cs1	0.4%	7.4	23.1µM*	-38.9%
CCOc1cccc(-c2cc(C(=O)N/N=C/c3ccc(OC)c(CN4CCOCC4)c3)c3ccccc3n2)c1	3.6%	0.9	23.1µM*	-55.5%
CCOC(=O)C(=Cc1ccc(-n2cncn2)cc1)C(=O)OCC	?	-4.4	18.3µM*	-85.6%
Cc1noc(C)c1CSc1nc2sc3c(c2c(=O)n1C)CCCC3	-0.5%	0.5	23.1µM*	-30.2%
Cn1cnnc1SCc1ccc(C(=O)N=Nc2c(O)n(Cc3ccc(Cl)cc3)c3ccccc23)cc1	13.3%	-2.2	9.2µM*	-63.3%
Cc1cc(C)c2c(=O)cc(C(=O)Nc3sc4c(c3C(=O)NCc3ccccc3)CCCC4)oc2c1	-0.5%	/	/	/
Cc1c(C(=O)NCc2cccnc2)oc2ccc(S(=O)(=O)N3CCCCC3)cc12	-0.1%	-1.3	5.8µM*	-71.5%
CCCN1CCN(CCNC(=O)Nc2cc(C)ccc2OC)CC1	-0.8%	/	/	-5.8%
SMILES	Nrf2 ARE act	IL2 activator	ELG1 DNA repair	BRCA1 expr act
COc1cccc(N2CCN(c3ncnc4c3[nH]c3ccc(F)cc34)CC2C)c1 (configuration not stated)	-4.3%	-0.9	?	-83.4%
CCOc1ccc(NC(=O)Cn2cc(C(=O)c3ccc(CC)cc3)c(=O)c3cc(C)ccc32)cc1	0.0%	/	/	-6.0%
COc1ccccc1/C=C/C(C)=O	16.4%	-3.6	2.1%	-20.3%
Cc1ccc(NC(=O)CCNS(=O)(=O)c2ccc3c(c2)CCCC(=O)N3)cc1	-0.8%	/	/	-12.4%
CCOC(=O)c1ccc(NC(=O)c2ccco2)cc1	4.7%	0.0	?	7.08µM*
COC(=O)[C@@]1(Cc2ccccc2)[C@@H]2C(=CC(=O)[C@H]2CC(=O)C(=O)N(C)C)CN1C(=O)c1ccccc1	-1.9%	0.3	7.31µM*	-49.7%
CCOC(=O)c1c(C)[nH]c(C(=O)C(C)Cl)c1C (configuration not stated)	17.8µM*	3.3	6.4%	-32.9%
COc1ccc(CCNc2nc(-c3ccccn3)cs2)cc1OC	4.3%	-0.2	18.3µM*	-11.9%
N#C/C(C(=O)c1ccccc1)=C1/CCCCCN1	-0.1%	0.4	?	3.98µM*
CC(C)c1ccc(CCNC(=O)c2ccc([N+](=O)[O-])cc2)cc1	-0.7%	0.0	9.2µM*	-0.8%
O=C(Nc1ccc(Cl)cc1)N1CCC(c2nc(-c3cccs3)no2)CC1	6.0%	-3.1	?	-1.3%
CSc1ccccc1OCc1cc(C(=O)NC(C)Cc2cccc(C)n2)no1 (configuration not stated)	2.2%	-4.5	?	?
COc1ccc(Cl)cc1NC(=O)COC(=O)/C=C/c1c(C)nn(C2CCS(=O)(=O)C2)c1Cl (configuration not stated)	2.7%	-0.5	13µM*	-109.6%
COCCCNC(=O)/C(C#N)=C/c1cccc(NC(=O)c2ccccc2Cl)c1	7.6%	-3.4	0.6%	-11.8%
CCOc1ccc(/C=C/c2nc(C#N)c(Nc3ccc(OCC)cc3)o2)cc1	5.3%	/	/	/
O=C(c1cccc(Cl)c1)N1CCN(c2ncnc3c2cnn3-c2ccccc2)CC1	0.5%	-1.9	11.6µM*	-2.1%
CCc1ccc2[nH]c3nc(SCc4nnc(-c5ccccc5)o4)nnc3c2c1	0.1%	3.1	-12.5%	-3.0%
CCC(CO)Nc1ccn2nc(-c3ccccc3)cc2n1 (configuration not stated)	0.1%	1.1	/	3.55µM*
COC(=O)CC(=O)CSc1nc2cc(C(=O)NCC(C)C)ccc2c(=O)n1CCc1ccccc1	3.2%	/	/	2.5%
O=C(Nc1nc2ccccc2n1CCN1CCOCC1)c1cn(-c2ccccc2)nc1-c1ccccc1	-0.3%	0.0	18.4µM*	-82.0%
Brc1cccc(-c2nnc(-c3ccccc3)o2)c1	3.16µM*	-0.5	?	?
CN(C)CCCNc1oc(/C=C/c2ccc(F)cc2)nc1C#N	23.2%	/	/	/
Cc1ccc(Cn2c(=N)c(S(=O)(=O)c3ccc(Br)cc3)cc3c(=O)n4ccccc4nc32)cc1	-0.9%	95.0*	16.6%	-7.0%
O=C(Cc1ccccc1)N/N=C/c1cc(Br)cc(Br)c1O	-0.6%	-3.7	6.51µM*	-60.7%
COc1ccc(-c2cc3nc(C)cc(C)n3n2)cc1	25.8%	1.4	?	44.6%
COCCn1c(=N)c(S(=O)(=O)c2ccc(Br)cc2)cc2c(=O)n3ccccc3nc21	-0.2%	-0.1	?	21.3%
COc1ccc(-c2cc(C(=O)OCC(=O)N3CCCCC3)c3ccccc3n2)cc1OC	7.1%	-7.6	9.2µM*	23.7%
COc1cccc(/C=C2\SC(=S)N(C(C)C(=O)NC3C=CS(=O)(=O)C3)C2=O)c1 (configuration not stated)	17.8µM*	-1.0	3.4%	-62.1%
